We go through 29 molecules from ChEMBL document CHEMBL3988442, “University of Dundee, Small-Polar-MMV Screening Library” (2021).

Structures are written as SMILES.

For the assay, the target named is T1, Methionyl-tRNA synthetase, putative (Leishmania donovani (strain BPK282A1)) (UniProt E9BF75).
T1 sequence (whole entry): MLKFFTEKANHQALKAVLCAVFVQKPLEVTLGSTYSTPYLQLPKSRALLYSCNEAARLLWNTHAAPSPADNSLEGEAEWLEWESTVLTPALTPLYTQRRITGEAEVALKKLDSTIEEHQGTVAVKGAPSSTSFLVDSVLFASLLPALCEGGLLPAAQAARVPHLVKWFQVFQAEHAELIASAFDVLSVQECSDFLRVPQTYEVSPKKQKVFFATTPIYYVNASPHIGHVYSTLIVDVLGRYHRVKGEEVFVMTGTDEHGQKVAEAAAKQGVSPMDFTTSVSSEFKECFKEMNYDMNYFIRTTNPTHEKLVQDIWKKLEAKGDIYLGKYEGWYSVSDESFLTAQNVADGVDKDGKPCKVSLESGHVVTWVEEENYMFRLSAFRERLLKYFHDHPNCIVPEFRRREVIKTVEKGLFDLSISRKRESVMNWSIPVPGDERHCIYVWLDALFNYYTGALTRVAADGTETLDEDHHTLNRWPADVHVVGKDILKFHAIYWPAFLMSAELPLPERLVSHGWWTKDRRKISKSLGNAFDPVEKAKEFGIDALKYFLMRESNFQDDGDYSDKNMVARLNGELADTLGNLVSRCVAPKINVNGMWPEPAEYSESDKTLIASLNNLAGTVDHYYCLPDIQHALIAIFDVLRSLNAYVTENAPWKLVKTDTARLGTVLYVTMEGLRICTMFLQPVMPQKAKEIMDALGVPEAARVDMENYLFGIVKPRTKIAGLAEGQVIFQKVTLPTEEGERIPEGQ
The experiment in a line: Leishmania donovani Methionine tRNA synthetase (LdMetRS):v7. Dose response assay. It counts as functional. Also noted: conc 80 nM, time 150 minutes.

`Nc1noc2ccc(-c3cnc4ccc(N5CCOCC5)nn34)cc12` displayed a PXC50 (MAX_EFFECT 12.21374046) of less than 4 and a PXC50 (MAX_EFFECT 20.61403509) of less than 4.
On to `Cc1sc2nc(CN3CCOCC3)nc(NCC3CCCO3)c2c1C` (stereo not drawn), for which the PXC50 is, setting by setting: (MAX_EFFECT 9.836065574) less than 4; (MAX_EFFECT 10.69518717) less than 4.
As for `Cc1nc(NC(CC(C)C)C(=O)O)c2c3c(sc2n1)CCC3` (stereo not drawn), the PXC50 is less than 4 (MAX_EFFECT 14.004914) and less than 4 (MAX_EFFECT 14.57286432).
As for `O=C1CN(c2nc(-c3cccs3)nc3sc4c(c23)CCCC4)CCN1`, the PXC50 runs as follows: (MAX_EFFECT 29.33333333) less than 4; (MAX_EFFECT 31.74603175) less than 4.
With `Cn1ccnc1CN1CCC(F)(F)C2(CCN(c3cccnc3)C2)C1` (stereo not drawn), the PXC50 is less than 4 (MAX_EFFECT 9.719626168) and less than 4 (MAX_EFFECT 11.33786848).
Molecule `Cc1sc2nc(CN3CCOCC3)nc(NC(C)(C)CCO)c2c1C` gave a PXC50 (MAX_EFFECT 4.371584699) of less than 4 and a PXC50 (MAX_EFFECT 8.021390374) of less than 4.
The molecule `CC(C)C[C@H](N)COc1ccccc1-c1ccno1` gave a PXC50 (MAX_EFFECT 9.594882729) of less than 4 and a PXC50 (MAX_EFFECT 10.97308489) of less than 4.
`CC(C)C[C@H](N)COc1ccc(OC(F)(F)F)c(F)c1`: the PXC50 is less than 4 (MAX_EFFECT 10.87420043) and less than 4 (MAX_EFFECT 10.97308489).
Take `CCc1cc2c(NC(C(=O)O)C(C)C)nc(-c3ccccc3)nc2s1` (stereo not drawn): the PXC50 was less than 4 (MAX_EFFECT 27.80748663) and less than 4 (MAX_EFFECT 31.69398907).
Take `Cc1nc(N2C[C@@H](CN3CCCN(C)CC3)[C@@H](CO)C2)c2ccsc2n1`: the PXC50 runs as follows: (MAX_EFFECT 12.53263708) less than 4; (MAX_EFFECT 15.40469974) less than 4.
`CCc1nc(N2CCN(c3ncccn3)CC2)c2cc(C)sc2n1`: the PXC50 (MAX_EFFECT 13.86666667) is less than 4 and the PXC50 (MAX_EFFECT 15.34391534) is less than 4.
`Cc1nc(N(C)CC(=O)N(C)C)c2c3c(sc2n1)CCC3` came in with a PXC50 (MAX_EFFECT 0.0) of less than 4 and a PXC50 (MAX_EFFECT 1.058201058) of less than 4.
For `CC(C)C[C@H](N)COc1ccc(Cl)cc1C(=O)c1ccccc1`, the PXC50 reads like this: (MAX_EFFECT 7.036247335) less than 4; (MAX_EFFECT 9.316770186) less than 4.
Regarding `COC(=O)c1sc2nc(C)nc(N(C)Cc3cc(C)on3)c2c1C`, the PXC50 by setting is: (MAX_EFFECT 8.556149733) less than 4; (MAX_EFFECT 12.02185792) less than 4.
On to `O=C(O)C1CCCN1c1nc(C2CC2)cc(C(F)(F)F)n1` (stereo not drawn), for which the PXC50 (MAX_EFFECT 5.221932115) was less than 4 and the PXC50 (MAX_EFFECT 7.049608355) was less than 4.
`Cn1cc(CN2CCC(F)(F)C3(CCN(c4ncc(F)cn4)C3)C2)cn1` (stereo not drawn) registered a PXC50 (MAX_EFFECT 3.286384977) of less than 4 and a PXC50 (MAX_EFFECT 5.740740741) of less than 4.
Take `O=C(CC1CCCCC1)N1CCC(c2ncc3c(n2)CCNC3)CC1`: the PXC50 by setting is: (MAX_EFFECT 14.51247166) less than 4; (MAX_EFFECT 29.90654206) less than 4.
Consider `OCc1ccncc1NCc1cnc(-c2ccccn2)s1`, for which the PXC50 was less than 4 (MAX_EFFECT 2.34741784) and less than 4 (MAX_EFFECT 7.222222222).
Take `Cc1cc(C)n(-c2nc(NC3CCCC3)c3c4c(sc3n2)CCCC4)n1`: the PXC50 runs as follows: (MAX_EFFECT 22.91666667) less than 4; (MAX_EFFECT 34.21052632) less than 4.
For the molecule `CS(=O)(=O)N1CCN(c2ccc3c(F)cc(C(=O)NC4CCCC4)cn23)CC1`, the PXC50 is less than 4 (MAX_EFFECT 12.5) and less than 4 (MAX_EFFECT 15.35087719).
`NS(=O)(=O)c1ccc(Cl)cc1Cl`: the PXC50 is, setting by setting: (MAX_EFFECT 7.991360691) less than 3; (MAX_EFFECT 11.97718631) less than 3.
As for `FC1(F)CCN(Cc2ccccn2)CC12CCN(c1ncccn1)C2` (stereo not drawn), the PXC50 by setting is: (MAX_EFFECT 3.628117914) less than 4; (MAX_EFFECT 16.82242991) less than 4.
Take `CCOC(=O)c1sc2nc(C)nc(NC3CCCCC3)c2c1C`: the PXC50 by setting is: (MAX_EFFECT 13.06532663) less than 4; (MAX_EFFECT 16.95331695) less than 4.
Regarding `COCCNc1nc(-c2cccnc2)nc2sc3c(c12)CCCC3`, the PXC50 by setting is: (MAX_EFFECT 11.84210526) less than 4; (MAX_EFFECT 12.5) less than 4.
Consider `O=C(c1cc[nH]n1)N1CCC(F)(F)C2(CCN(c3ccccn3)C2)C1` (stereo not drawn), for which the PXC50 runs as follows: (MAX_EFFECT 8.450704225) less than 4; (MAX_EFFECT 10.92592593) less than 4.
As for `Cc1nc(NCCCS(N)(=O)=O)c2c3c(sc2n1)CCC3`, the PXC50 was less than 4 (MAX_EFFECT 5.319148936) and less than 4 (MAX_EFFECT 8.29015544).
Take `CS(=O)(=O)N1CCN(c2ccc3ccc(C(=O)NCCn4cccn4)cn23)CC1`: the PXC50 was found to be 4.95 (BOTTOM 1.569537618, HILLSLOPE 2.334941078, MAX_EFFECT 65.07177033, TOP 65.29640188) and 4.79 (BOTTOM 7.030389685, HILLSLOPE 2.531896239, MAX_EFFECT 68.73857404, TOP 69.44063033).
On to `CC(=O)NCCNc1nc(-c2cccnc2)nc2sc(C)c(C)c12`, for which the PXC50 is less than 4 (MAX_EFFECT 9.574468085) and less than 4 (MAX_EFFECT 10.3626943).
For `CCN(CC)c1ccc2ccc(C(=O)N(C)C)cn12`, the PXC50 is, setting by setting: (MAX_EFFECT 27.22222222) less than 4; (MAX_EFFECT 35.21126761) less than 4.
